PubChem BioAssay
A number with no mark means an inactive call. No rule for the calls is given here.

Target: Pantothenate synthetase (Mycobacterium tuberculosis (strain ATCC 25618 / H37Rv)) (UniProt P9WIL5)
Assay: Recombinant Mtb pantothenate synthetase (PanC) inhibitors, coupled enzyme, confirmatory (AID 375);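 also: 0% = full reaction with vehicle and 100% = no enzyme background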
Details: coupled enzyme assay; at 10 µM, active compounds read high

Chain of Pantothenate synthetase (Mycobacterium tuberculosis (strain ATCC 25618 / H37Rv)) (P9WIL5 whole entry, looked up): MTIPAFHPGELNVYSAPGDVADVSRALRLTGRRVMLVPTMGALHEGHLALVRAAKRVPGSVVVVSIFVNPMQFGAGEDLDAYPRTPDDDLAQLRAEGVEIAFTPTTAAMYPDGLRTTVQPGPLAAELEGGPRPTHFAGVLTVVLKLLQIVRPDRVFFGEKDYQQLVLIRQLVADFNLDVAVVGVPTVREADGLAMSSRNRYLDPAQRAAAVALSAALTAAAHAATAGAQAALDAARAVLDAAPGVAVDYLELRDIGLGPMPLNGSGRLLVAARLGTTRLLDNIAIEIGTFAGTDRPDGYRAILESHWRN

Row | SMILES | inhibition
1 | COc1ccc(OC)c(NS(=O)(=O)Cc2ccccc2)c1 | 0%
2 | CN1C(=S)SC(C)(NO)C1(C)C (stereo not drawn) | 0%
3 | CCCNC(=O)c1c(N)n(-c2cc(OC)cc(OC)c2)c2nc3ccccc3nc12 | 8%
4 | COc1ccc(S(=O)(=O)N2CCCC2C(=O)Nc2ccc(C)cc2)cc1 (stereo not drawn) | 0%
5 | Cc1ccccc1-c1nc(CS(=O)(=O)CC(=O)NCc2ccccc2)c(C)o1 | 0%
6 | COc1cc2[nH]c(=O)n(CCCCCC(=O)NCCCN3CCCC3=O)c(=O)c2cc1OC | 0%
7 | CCO/C([O-])=N/c1c[n+](N2CCOCC2)no1 | 0%
8 | Cc1ccc(C)c(-c2nc3cc(N)ccc3o2)c1 | 0%
9 | COc1ccc(NC(=O)CSc2ccccn2)cc1OC | 0%
10 | COc1ccc(OC)c(NC(=O)CSc2ncccc2C(=O)O)c1 | 0%
11 | Cn1c(=O)c2c(nc(N3CCCCC3)n2CCSc2nc3ccccc3o2)n(C)c1=O | 8%
12 | COC(=O)Nc1nnc(CCc2ccccc2)s1 | 2%
13 | O=C(NCC1CCCO1)c1cc(-c2ccncc2)nc2ccc(S(=O)(=O)N3CCOCC3)cc12 (stereo not drawn) | 0%
14 | COc1ccccc1CNC(=O)C1CCCN(S(=O)(=O)c2cnc[nH]2)C1 (stereo not drawn) | 0%
15 | N#Cc1cn(CC(=O)N2CCCC2)c2ccccc12 | 0%
16 | C=CCn1c(N)c(C(=O)OC(C)(C)C)c2nc3ccccc3nc21 | 1%
17 | COc1ccc(-c2noc(CCCC(=O)O)n2)cc1 | 8%
18 | COc1ccc(-c2nn3c(-c4cccc(C)c4)nnc3s2)cc1OC | 4%
19 | COc1ccc(CNc2ccc(C(=O)O)cc2)cc1 | 0%
20 | COc1cccc(CN=CC2=C(O)CC(C)(C)CC2=O)c1OC | 0%
21 | COc1ccccc1-c1nnc(SCC(=O)NC2CCCCC2)o1 | 0%
22 | CSC1CCCCC1(O)CSc1nc2c(cc1C#N)CCCC2 (stereo not drawn) | 4%
23 | O=S(=O)(NCCc1ccccn1)c1cccs1 | 3%
